SW480 rerep = inducers of DNA re-replication in SW480 colon cancer cells. SW480 DNA re-replication, Hoechst DNA content imaging, 48 h. Potency, µM (top dose mostly 46.1 µM), actives largely listed as activators. hit rate 1.8% among 340,000. AID 624297; note: nearly all actives have a fitted effect of over 55% in size
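Hoechst fluorescence of nuclei (405 nm excitation, 500-530 nm emission) measured by plate-scanning imager after 48 hr compound exposure at 37 C; re-replication scored as increased number of nuclei with elevated intensity.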
VP16 counter = inhibits Gal4-VP16 luciferase reporter, ROR gamma counter-screen | Drosophila S2 Gal4-VP16 UAS-luciferase, luminescence, 20 h | Potency, µM (top dose mostly 53.6 µM), hits mostly inhibitors | hit rate 3.5% among 310,000 | AID 2546;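 note: Gal4-VP16 expression switched on by copper sulfate through the metallothionein promoter; nearly all actives have a fitted effect of over 50% in size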
MCF10A rerep = induces DNA re-replication in MCF 10a normal breast cells; MCF 10A DNA re-replication, Hoechst nuclear intensity, 48 h; Potency, µM (titrated, usually from 46.1 µM), actives largely listed as activators; hit rate 2.9% among 350,000; AID 624296; note: nearly all actives have a fitted effect of over 50% in size
KB-V1 cytotox = KB-V1 MDR subline cytotoxicity | KB-V1 MDR cells viability, CellTiter-Glo, 72 h | Potency, µM (titrated, usually from 46.1 µM), usual class: cytotoxic | hit rate 3.4% among 400,000; note: nearly all actives have a fitted effect of over 60% in size
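Drug-selected KB-V1 cells, grown in DMEM lacking phenol red with 10% FBS, receive compound titrations; after three days at 37 degrees C, surviving cell ATP is quantified by CellTiter-Glo luminescence and responses normalized and curve-fitted.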
KB-3-1 tox = kills parental KB-3-1 adenocarcinoma cells | hit rate 1.4% among 400,000 | KB-3-1 viability, CellTiter-Glo ATP luminescence, 72 h | Potency, µM (doses to about 46.1 µM), most hits filed as cytotoxic; note: nearly all actives have a fitted effect of over 60% in size
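Luminescent ATP read-out (CellTiter-Glo) measures survival of drug-naive KB-3-1 cells after 72 h compound exposure at 37 °C. Titration series was screened from lowest to highest concentration, with DMSO vehicle plates as background controls.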
RORgamma inh = ROR gamma (mouse) transcription inhibition | P51450 | Drosophila S2 Gal4-RORgamma UAS-luciferase reporter, 20 h | Potency, µM (doses to about 53.6 µM), most hits filed as inhibitors | hit rate 5.4% among 310,000 | AID 2551; note: nearly all actives have a fitted effect of over 60% in size
Target sequence (P51450 whole entry, looked up, the tested form may be a part): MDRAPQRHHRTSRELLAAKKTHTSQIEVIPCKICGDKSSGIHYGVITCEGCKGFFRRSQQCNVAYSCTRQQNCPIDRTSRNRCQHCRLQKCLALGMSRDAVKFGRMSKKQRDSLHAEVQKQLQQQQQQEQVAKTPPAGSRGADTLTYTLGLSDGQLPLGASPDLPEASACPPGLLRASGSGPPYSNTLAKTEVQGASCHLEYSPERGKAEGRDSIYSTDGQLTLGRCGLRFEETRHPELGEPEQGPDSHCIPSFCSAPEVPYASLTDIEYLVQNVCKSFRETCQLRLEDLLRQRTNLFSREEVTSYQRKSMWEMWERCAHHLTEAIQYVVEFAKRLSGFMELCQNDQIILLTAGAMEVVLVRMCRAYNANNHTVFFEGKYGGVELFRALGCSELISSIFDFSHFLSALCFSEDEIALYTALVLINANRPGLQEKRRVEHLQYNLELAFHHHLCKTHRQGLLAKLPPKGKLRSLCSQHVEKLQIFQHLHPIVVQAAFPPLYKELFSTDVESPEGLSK
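In this cell-based reporter format, copper sulfate (700 uM final) drives Gal4–ROR gamma fusion expression from a metallothionein promoter in Drosophila Schneider cells; compounds preincubated 1 hr, reporter read after 20 hr at ambient temperature.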
Each line names hits and unclear results; the compound was inactive in the other large screens. An excerpt weighted towards active compounds, which were near 10% of everything screened. Calls come from the whole dose curve; as a rule, active = well fitted curve in the direction sought with a large enough effect; inconclusive = small, poorly fitted or top-dose-only effect, or another doubt; inactive = no such curve, though single readings can be large; an effect the other way counts as inactive or inconclusive.

Oc1ccc(-c2nc(-c3ccc(F)cc3)c(-c3ccncc3)[nH]2)cc1	SW480 rerep 3.5µM, KB-3-1 tox inconclusive
CCc1nn(C)c(-c2n[nH]c(=S)n2N)c1Cl	none
CCOc1ccc(/C=C/c2nc(C#N)c(NCCCOC)o2)cc1	SW480 rerep 2.1µM, MCF10A rerep 3.7µM, KB-V1 cytotox 2.1µM, KB-3-1 tox 5.2µM, RORgamma inh inconclusive
O=C(c1ccccc1)C(c1ccccc1)[n+]1csc2ccccc21 (configuration not stated)	none (no result: SW480 rerep, VP16 counter, MCF10A rerep, RORgamma inh)
COc1ccc(/C=N/NC(=O)C[n+]2ccccc2)c(OC)c1OC	none
Cc1cccc(-n2c(=O)c3c(c4cc(C)ccc4n3C)n(Cc3ccccc3F)c2=O)c1	none (no result: SW480 rerep, VP16 counter, MCF10A rerep, RORgamma inh)
O=C(NNC(=O)c1cc(-c2ccccc2)nc2ccccc12)Nc1cccc(Cl)c1	MCF10A rerep 11.6µM, KB-V1 cytotox inconclusive
O=C(Nc1cccc(OC(F)(F)F)c1)c1ccc(-c2cccnc2)c2ccoc12	none (no result: SW480 rerep, VP16 counter, MCF10A rerep, RORgamma inh)
Cc1ccc2oc(/N=C(\N)NC(=O)C(C)(C)C)nc2c1	SW480 rerep inconclusive, VP16 counter 0.45µM, RORgamma inh 0.05µM
Cc1cc(C(=O)CCl)c(C)n1CCc1ccc(F)cc1	MCF10A rerep inconclusive, KB-V1 cytotox inconclusive, KB-3-1 tox inconclusive, RORgamma inh inconclusive
CC1=C(C)C(c2ccccc2)NC(=S)N1 (configuration not stated)	RORgamma inh 5µM
CCC(C(=O)NC1CCCC1)N(C(=O)Cn1nnc(-c2ccc(C)o2)n1)C(C)(C)C (configuration not stated)	KB-V1 cytotox 1.2µM
Cn1nc([N+](=O)[O-])nc1Oc1ccc(C(C)(C)C)cc1	VP16 counter inconclusive, MCF10A rerep inconclusive, KB-V1 cytotox 14.6µM, RORgamma inh inconclusive
O=C(O)/C=C/c1cnn(-c2ccccc2)c1	VP16 counter 14.1µM, RORgamma inh 7.94µM
CCCCn1cc2c(c1-c1ccc(Cl)cc1)c(=O)n(C)c(=O)n2C	none (no result: SW480 rerep, VP16 counter, MCF10A rerep, RORgamma inh)
CC(=O)c1ccc(NC(=O)CSc2nc(=O)n(Cc3ccncc3)c3c2CCC3)cc1	none (no result: SW480 rerep, VP16 counter, MCF10A rerep, RORgamma inh)
CCCC1=C/C(=C/c2ccc(-c3ccccc3OC)o2)C(=O)O1	SW480 rerep 23µM, MCF10A rerep 10µM
c1ccc(Cc2nc3ccccc3n2Cc2ccccc2)cc1	VP16 counter 18µM, MCF10A rerep inconclusive, KB-V1 cytotox inconclusive, RORgamma inh inconclusive
O=C(CCn1c(=O)c2ccccc2n(Cc2cccc(F)c2)c1=O)NCc1ccc2c(c1)OCO2	none (no result: SW480 rerep, VP16 counter, MCF10A rerep, RORgamma inh)
CN(NS(=O)(=O)c1ccc(Cl)cc1)c1ncc(C(F)(F)F)cc1Cl	VP16 counter 3.16µM, RORgamma inh 2.24µM
S=C(NCc1cccs1)Nc1ccccc1	VP16 counter inconclusive, KB-V1 cytotox inconclusive, RORgamma inh 10µM
OC[C@@H]1OC(O)[C@@H](O)[C@H](O)[C@@H]1O (some centres not stated)	none (no result: SW480 rerep, MCF10A rerep, KB-V1 cytotox, KB-3-1 tox)
Cc1cc(=O)oc2c1ccc1oc(/C(=N/O)c3ccccc3)c(C)c12	MCF10A rerep inconclusive, KB-V1 cytotox 21µM, KB-3-1 tox inconclusive, RORgamma inh inconclusive
Cc1ccc(CCNC(=O)c2ccc(CSCc3ccc(C)cc3)o2)cc1	none (no result: SW480 rerep, VP16 counter, MCF10A rerep, RORgamma inh)
COC(=O)c1cccc(/C=N/NC(N)=S)c1O	SW480 rerep inconclusive, VP16 counter 7.1µM, KB-V1 cytotox 15µM, KB-3-1 tox inconclusive, RORgamma inh 2µM
COc1cccc(NC(=O)Nc2ccc3c(c2)nc(C)n3C)c1	VP16 counter 11µM, KB-V1 cytotox inconclusive, RORgamma inh 8.9µM
CCCCn1c(-c2nn(C)c(C)c2Cl)n[nH]c1=S	VP16 counter inconclusive, RORgamma inh 3.16µM
CCCCCCCCCCCCCCCC(=O)C(F)(F)F	none (no result: SW480 rerep, MCF10A rerep, KB-V1 cytotox, KB-3-1 tox)
O=c1c(-c2ccccc2)nc2cnc(N3CCOCC3)nc2n1Cc1ccc(F)cc1	none (no result: SW480 rerep, MCF10A rerep, KB-V1 cytotox, KB-3-1 tox)
